This is part of a sample that, as a whole, favours compounds with a hit. Of some 83,000 tested, about 20% had one in any assay.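 Method: cells in 96-well plates; compound added at one concentration; 48 h incubation; percent growth measured; values under 10 scored active.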 The source made the active and inactive calls.

The experiment deals with SNB-19 CNS. The experiment is described as follows: NCI-60 one-dose screen, 48 h (100 = growth as untreated, 0 = no growth, -100 = all killed). As to conditions: 10 µM unless noted.
As to `O=C1Nc2ccccc2/C1=C/c1cn(C(=O)c2c(Cl)cccc2Cl)c2ccccc12`, the growth is 68.7% (inactive).

For the molecule `C=CCn1c(C)nc2cc(Nc3nc(N4CCCC4)nc4ccccc34)ccc21`, the growth is 107% (inactive).

In the case of `COc1ccc2nc(NNC(=O)c3cnccn3)c3cccn3c2c1`, the growth is 6.9% (active).

With `CC(=O)OC1CCC2(C)C(=CC3C4CCC(=O)C4(C)CCC32)C1` (stereo not drawn), the growth is 98.6% (inactive).

On to `Cc1ccc(-n2c(-c3ccccc3)c(-c3ccccc3)c3c(SCC(=O)n4[nH]c(N)cc4=O)ncnc32)cc1`, for which the growth is 91.8% (inactive).

Regarding `C[C@@H]1N=C(c2ccc3ccccc3n2)Nc2nc3ccccn3c2C1=O`, the growth is 91.2% (inactive).

Regarding `N[C@@H](CCCCNCC(=O)O)C(=O)O`, the growth was 99.2% (inactive).

Turning to `Clc1cccc(Cl)c1C(Nc1nc2ccccc2s1)Nc1nc2ccccc2s1`, the growth is 99.1% (inactive).

In the case of `COc1cc(/C=C/C(=O)c2c(C)nc3ccccc3c2C)ccc1OCCCN1CCN(C(=O)c2ccco2)CC1`, the growth is 99% (inactive).

`Cc1ccc(Cc2cnc(NC(=O)c3ccc4noc(-c5ccccc5)c4c3)s2)cc1`: the growth was 92.2% (inactive).

Turning to `CC(=O)c1nc(Nc2ccc(C)cc2)sc1C`, the growth is 93.1% (inactive).

For `Cc1c(C(=O)OC(=NC2CCCCC2)NC2CCCCC2)sc2c1c(=O)nc1c(C#N)n[nH]n12`, the growth was 109% (inactive).

In the case of `O=C(CCc1nnc(CN(c2ccccc2)c2ccccc2)o1)c1nc2ccccc2[nH]1`, the growth was 92.7% (inactive).

Turning to `O=C(CC(SCc1ccccc1)c1ccccc1)c1ccccc1` (stereo not drawn), the growth is 88.6% (inactive).

In the case of `COc1ccc(-c2nc3ccc4[nH]ncc4c3c3c2CCCC3)cc1B(O)O`, the growth was 82.7% (inactive).

Regarding `CC(C)(C)OC(=O)Nc1ccc2c(c1)C(NC(=O)Nc1cccc(C#N)c1)CC(C)(C)O2` (stereo not drawn), the growth is 52.4% (inactive).

As to `O=C(NCCc1ccc(O)c(O)c1)C12CC3CC(CC(C3)C1)C2`, the growth was 98.5% (inactive).

With `CC1=NOC(=O)/C1=C\c1ccc(O)cc1`, the growth was 99% (inactive).

Regarding `O=C1/C(=C\c2cccnc2)SC(=S)N1CCc1ccc(O)cc1`, the growth is 82.5% (inactive).

On to `Cn1cc(-c2csc(-c3cccc(F)c3)n2)c2cccnc21`, for which the growth was -62.8% [100 µM] (active).

With `C=CCn1c(C)nc2cc(Nc3nc(Cl)nc4ccccc34)ccc21`, the growth was 107% (inactive).

Regarding `O=C(NC(Cc1nnc2n(Cc3ccccc3)c(=O)c3c4c(sc3n12)CCCC4)c1ccc(Cl)cc1)c1ccccc1` (stereo not drawn), the growth was 88.5% (inactive).

`N#Cc1c(-c2cccc(Cl)c2)cc(-c2cccc(Cl)c2)[nH]c1=O`: the growth was 71.6% (inactive).

Take `Clc1cccc(Cl)c1/C=C/c1cc(/C=C/c2c(Cl)cccc2Cl)[nH]n1`: the growth was 25.9% (inactive).

As for `O=C1c2cccc(NCCN=Cc3cc([N+](=O)[O-])ccc3O)c2C(=O)c2c(NCCN=Cc3cc([N+](=O)[O-])ccc3O)cccc21`, the growth was 50.4% (inactive).

Consider `COC(=O)[C@H](CSC)N(C)C(=O)[C@@H]1CSSC[C@@H](NC(=O)c2nc3ccccc3cc2O)C(=O)NCC(=O)N1C`, for which the growth was 92.7% (inactive).

Turning to `O=C1N=c2cc3c(cc2=C/C1=C/c1sc(=S)n(CCc2ccc(O)cc2)c1O)OCCO3`, the growth was 22.9% (inactive).

For the molecule `O=C1CC(N2C(=O)/C(=C/C(Cl)=C\c3ccc([N+](=O)[O-])cc3)SC2=S)C(=O)N1c1ccc(O)cc1` (stereo not drawn), the growth is -9.69% (active).

For the molecule `CC(C)(C)C(CCc1ccc(Cl)cc1)N1CCN(C2CCCCC2)CC1` (stereo not drawn), the growth is 70.6% (inactive).

Regarding `COC1=C(OC)C(=O)C(OC)=C(OC)C1=O`, the growth is 99% (inactive).

As to `COc1cc2ncn3c(=O)c4c5c(sc4nc3c2cc1OC)CCCC5`, the growth was 93.2% (inactive).

Turning to `CCn1c(C)nc2cc(C(N)=O)ccc21`, the growth was 104% (inactive).

`O=C(CCCCCCSc1nc(-c2ccccc2)cc(-c2ccc(Cl)cc2)n1)NO`: the growth is 18.3% (inactive).

On to `O=C(Nc1cccc(C(F)(F)F)c1)Nc1cccc(C(F)(F)F)c1`, for which the growth was 10.7% (inactive).

As for `COc1ccc(NC(=O)c2nc(-c3cc(OC)c(OC)c(OC)c3)n(-c3cccc4ccccc34)n2)cc1OC`, the growth is 52.3% (inactive).

On to `CCSC1=NC2C(N(CC)C(=O)N2CC)N1/N=C/C=C/c1ccccc1[N+](=O)[O-]` (stereo not drawn), for which the growth was 22.1% (inactive).

`CC(C)C(=O)Nc1n[nH]c2cc(-c3cccc(NS(=O)(=O)C4CC4)c3)ccc12`: the growth is 89.7% (inactive).

In the case of `Cn1c(=O)c2[nH]c(NN)nc2n(C)c1=O`, the growth was 110% (inactive).
